Reference: the supplement of paper PMC3484114
± gives the standard deviation.

system: OVCAR-3-derived ovarian cancer stem-like cells (spheroids); test: cell growth relative to untreated control; higher = more growth (less inhibition); conditions: 2.29 µM; 96 h
Method in brief: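 Percent growth was calculated against untreated wells once blanks were subtracted and Grubbs outliers removed. The cells were OVCAR-3 spheroid-derived stem-like cells, trypsinized and plated at 50,000 cells/mL in stem cell medium on ultra-low attachment 96-well plates for a 24 h preincubation. They were then exposed to compounds at 2.29 uM for 96 h at 37°C, 5% CO2, in 4 replicate wells, and viability was measured by TOX8 resazurin fluorescence (ex 560/em 590 nm) after 4 h.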

SMILES | cell growth [%]
O=C1c2ccccc2C(=O)c2sc(Nc3ccc(Cl)c(Cl)c3)nc21 | 9.6 ± 7
CCN1CCC(O)(/C=C/c2ccc(C)cc2)C(C(=O)/C=C/c2ccc(C)cc2)C1 (configuration not stated) | 98.5 ± 13
Cc1nc(Cl)c(C)c(Cl)n1 | 88.2 ± 11
CN(C)c1ccc(/C=C2\Cc3ccccc3C2=O)cc1Br | 169 ± 23
C=C1C(=O)O[C@@H]2/C=C(/C)C(=O)C[C@H]3OC(C)(C)O[C@]3(C)C[C@@H](OC(=O)/C(C)=C\C)[C@@H]12 | 90.5 ± 31
CC1(C)N=C(N)N=C(N)N1c1ccc(OCCCOc2ccccc2)c(Cl)c1 | 43.6 ± 13
Cc1ccc(Cl)c2c(N=Nc3ccccc3[N+](=O)[O-])c(O)[nH]c12 | 107 ± 34
COc1ccc(NC(=O)CC(=O)N2N=C(C)C(N=Nc3ccc(S(=O)(=O)c4ccc(N=NC5C(=O)N(C(=O)CC(=O)Nc6ccc(OC)cc6)N=C5C)cc4)cc3)C2=O)cc1 (configuration not stated) | 105 ± 30
C=CC(=O)N1C/C(=C\c2ccccc2)C(=O)/C(=C/c2ccccc2)C1 | 43.2 ± 6.1
COc1ccc(/C=C2\CCc3ccccc3C2=O)cc1OC | 95.7 ± 11
Cc1cc(O)c(/C=N/C(N)=S)c(=O)o1 | 92.5 ± 14
CN1C(c2ccccc2)CC(=NO)CC1c1ccccc1 (configuration not stated) | 99.7 ± 13
CCCCCCCCCc1c(Cl)nc(Cl)nc1Cl | 113 ± 24
Cc1ccc(NC(=O)c2cccc([N+](=O)[O-])c2O)c(C)c1 | 110 ± 19
Cc1ccc([N+](=O)[O-])cc1NC(=O)c1cccc([N+](=O)[O-])c1O | 146 ± 41
O=[N+]([O-])c1ccccc1S(=O)(=O)c1ccccc1[N+](=O)[O-] | 77.1 ± 18
CCC12C[N+]3([O-])CCc4c([nH]c5ccccc45)C(C(=O)OC)(c4cc5c(cc4OC)N(C)C4C(O)(C(=O)OC)C(OC(C)=O)C6(CC)C=CCN7CCC54C76)CC(C3)C1O2 (configuration not stated) | 27.9 ± 4.2
